This is an account of results in PubChem BioAssay (Tox21).

Results filed as inconclusive are left out. Where a call stands in place of a potency, no number is given. Unmarked numbers belong to inactive results. Active and inactive are the calls of the source. Calls come from the whole dose curve; as a rule, active = well fitted cell-killing curve with a large enough effect in the repeat runs; inconclusive = weak or mixed curves; inactive = no such curve, though single readings can be large or run the other way.
Potency is the fitted concentration of half-maximal effect.

The nature of the assay: qHTS assay to identify small molecule antagonists of the androgen receptor (AR) signaling pathway - cell viability counter screen (AID 743033; note: nearly all actives have a fitted effect of over 45% in size). To be noted: AR-bla HEK293 viability, CellTiter-Glo luminescence, 16 h; series mostly up to 58.5 µM; activity change, negative = cytotoxicity: at the top concentration. The source says: National Center for Advancing Translational Sciences [NCATS]
NIH Chemical Genomics Center [NCGC]
U.S. Environmental Protection Agency [EPA]
National Institutes of Environmental Health Sciences [NIEHS]
National Toxicology Program [NTP]
U.S. Food and Drug Administration [FDA]
Androgen receptor (AR), a nuclear hormone receptor, plays a critical role in AR-dependent prostate cancer and other androgen related diseases. Endocrine disrupting chemicals (EDCs) and their interactions with steroid hormone receptors like AR may cause disruption of normal endocrine function as well as interfere with metabolic homeostasis, reproduction, developmental and behavioral functions. To identify the compounds that inhibit AR signaling, GeneBLAzer AR-UAS-bla-GripTite cell line (Invitrogen, Carlsbad, CA, USA) containing a beta-lactamase reporter gene under control of an Upstream Activator Sequence (UAS) stably integrated into HEK293 cells was used to screen the Tox21 10K compound library. The cytotoxicity of the Tox21 compound library against the AR-bla cell line was tested in parallel by measuring the cell viability using CellTiter-Glo assay in the same wells.
Tox21 Assay Protocol Summary:
AR-bla cells were dispensed at 2,000 cells/5 uL of assay medium per well into black wall/clear-bottom 1536-well plates using a Multidrop Combi (ThermoFisher Scientific, Waltham, MA) dispenser. After the assay plates were incubated at a 37C and 5% CO2 for 4 hr, 23 nL of compounds dissolved in DMSO, positive controls or DMSO only was transferred to the assay plate by a Pintool station (Kalypsys, San Diego, CA), followed by addition of 1 uL of agonist (R1881) in culture medium using a Bioraptr Flying Reagent Dispenser (FRD) workstation (Beckman Coulter, Indianapolis, IN, USA). The plates were incubated at a 37C and 5% CO2 for 16 h. After 1 uL of LiveBLAzerTM B/G FRET substrate was added using a Bioraptr FRD, the plates were incubated at room temperature for 2 h and fluorescence intensity was measured by an Envision plate reader (PerkinElmer, Shelton, CT). For cell viability readout that measures cytotoxicity, 4 ul/well of CellTiter-Glo reagent was added into the assay plates using a Bioraptr FRD. After 30 min incubation at room temperature, the luminescence intensity in the plates was measured using a ViewLux (PerkinElmer) plate reader.
A general note: Quantitative high-throughput screening tests each substance at several concentrations.
`CC(C)c1ccc(C(C)C)cc1`: the Potency result was “inactive”. Regarding `O=C(O)Cc1c[nH]c2ccccc12`, the Potency entry is “inactive”. The same measure, in the same setting: in the case of `CC/C(C)=N/O` it was “inactive”; in that of `CCOC(=O)c1ccc(O)cc1`, “inactive”. As to `CC1(C)[C@@H](O[C@H]2O[C@H](C(=O)O)[C@@H](O)[C@H](O)[C@H]2O[C@@H]2O[C@H](C(=O)O)[C@@H](O)[C@H](O)[C@H]2O)CC[C@]2(C)[C@H]3C(=O)C=C4[C@@H]5C[C@@](C)(C(=O)O)CC[C@]5(C)CC[C@@]4(C)[C@]3(C)CC[C@@H]12`, the Potency result was “inactive”.

Take `CC(COCC(C)OC(=O)c1ccccc1)OC(=O)c1ccccc1` (stereo not given): the Potency result was “inactive”. On the same count and under the same terms, in the case of `COc1ccc([C@@H]2CC(=O)c3c(O)cc(O[C@@H]4O[C@H](CO[C@@H]5O[C@@H](C)[C@H](O)[C@@H](O)[C@H]5O)[C@@H](O)[C@H](O)[C@H]4O)cc3O2)cc1OC` it was “inactive”. In the case of `Cc1cc(C)cc(O)c1`, the Potency result was “inactive”.

In the case of `CCCCCCCCC(=O)O`, the Potency result is “inactive”. Turning to `NC(=O)c1ncn([C@@H]2O[C@H](CO)[C@@H](O)[C@H]2O)n1`, the “activity change, negative = cytotoxicity” value is -25.1%. For `CCCCC(CC)COC(=O)c1ccc(C(=O)OCC(CC)CCCC)cc1` (stereo not given), the Potency result was “inactive”. Regarding `Cc1ccc([N+](=O)[O-])cc1N`, the Potency entry was “inactive”. For `CCCCCCCCCCCC(=O)N(C)CC(=O)O`, the activity change, negative = cytotoxicity is 1.79% [at 7.04 µM]. In the case of `COc1cc(NC(=O)CC(C)=O)c(OC)cc1Cl`, the Potency result is “inactive”. On the same count and under the same terms, in the case of `CCCCC(=O)O` it was “inactive”; in that of `CC(=O)OCc1ccc2c(c1)OCO2`, “inactive”. On the same count and under the same terms, in the case of `O=C(NCC1CCCCN1)c1cc(OCC(F)(F)F)ccc1OCC(F)(F)F` (stereo not given) it was “inactive”. The same measure, in the same setting: then `CCCCCC(C)=O`, with “inactive”; and `COc1ccc(N)c(OC)c1`, with “inactive”. `CC1(C)C(=O)N(Cl)C(=O)N1Cl`: the Potency entry was “inactive”.

Turning to `NCCNCCNCCN`, the Potency entry was “inactive”. Consider `Cc1ccc(C(C)C)cc1`, for which the Potency entry was “inactive”. Regarding `COc1c(Cl)ccc(Cl)c1C(=O)O`, the Potency result was “inactive”. On to `CC(C=O)Cc1ccc(C(C)(C)C)cc1` (stereo not given), for which the Potency result was “inactive”. With `CS(=O)(=O)c1ccc(Cl)cc1`, the “activity change, negative = cytotoxicity” value is -2.82% [at 78.9 µM]. For `c1cnc2c(c1)ccc1cccnc12`, the Potency was 4.9 µM (active). Still for that read-out and setting: then `CCCOC(=O)NCCCN(C)C`, with “inactive”. As to `CN1CCCC1=O`, the Potency result is “inactive”. For `CC(C)(C)NC[C@H](O)COc1nsnc1N1CCOCC1`, the Potency result was “inactive”.

On to `O=c1c(O)c(-c2ccc(O)c(O)c2)oc2cc(O)cc(O)c12`, for which the Potency entry is “inactive”. With `COC(=O)CCCCC(=O)OC`, the Potency entry was “inactive”. Same read-out and setting: in the case of `C[Si](C)(C)N[Si](C)(C)C` it was “inactive”. In the case of `Cc1cccc(C)c1[N+](=O)[O-]`, the “activity change, negative = cytotoxicity” value is 5.89%. For `CC(=O)OC[C@H]1O[C@@](COC(C)=O)(O[C@H]2O[C@H](COC(C)=O)[C@@H](OC(C)=O)[C@H](OC(C)=O)[C@H]2OC(C)=O)[C@@H](OC(C)=O)[C@@H]1OC(C)=O`, the Potency entry is “inactive”.

Consider `C=CC(=O)NCOCCCC`, for which the Potency entry is “inactive”.

Take `O=C1C(N(CO)C(=O)NCO)N(CO)C(=O)N1CO` (stereo not given): the Potency result was “inactive”. Regarding `CCCCCCC(=O)O`, the Potency result was “inactive”.

As for `O=c1n(CCCN2CCN(c3cccc(Cl)c3)CC2)nc2ccccn12`, the Potency result was “inactive”. As to `Cc1ccccc1Cl`, the Potency result is “inactive”.

As to `CC(C)(CO)CO`, the Potency entry was “inactive”.
